Each structure is given as a SMILES string. Structures can show the parent of a compound that is named as a salt.

Experimental findings from the supplement of paper PMC8975748 are described below.

The test concerns Saccharomyces cerevisiae BY4741 SeMeCo community. The test is described as follows: z-score of subpopulation abundance vs DMSO median, subpopulation auxotrophic for L; higher = larger share of this subpopulation than in DMSO controls. The following applies: 10 µM; 24 h; SM minimal medium; subpopulation (auxotrophy): L. The procedure:
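Fluorescent four-plasmid SeMeCo (self-establishing metabolically cooperating S. cerevisiae BY4741 community; plasmids pH-mRuby2, pL-mWasabi, pU-eCFP, pM-TagRFP657) was grown 24 h in minimal SM medium with each Selleck FDA-approved drug at 10 µM in 384-well plates. Cells were fixed and imaged by high-content confocal microscopy. For each auxotrophic subpopulation (and the prototroph), a z-score gives the deviation from the DMSO vehicle-control population median.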
Consider `CCOC(=O)C1=C(COCCN)NC(C)=C(C(=O)OC)[C@@H]1c1ccccc1Cl` [Levamlodipine], for which the “z-score of subpopulation abundance” value was 1.13.
The value for `O=C1c2cccc3c2[C@H](CCC3)CN1[C@@H]1CN2CCC1CC2` [Palonosetron] was -0.81; that for `Cc1ccc2c(Cl)cc(Cl)c(O)c2n1` [Chlorquinaldol] was 0.46.
As to `O=C(O)c1cc(-c2ccc(F)cc2F)ccc1O` [Diflunisal], the “z-score of subpopulation abundance” value worked out at 0.56.
The value for `CCCCc1oc2ccc(NS(C)(=O)=O)cc2c1C(=O)c1ccc(OCCCN(CCCC)CCCC)cc1` [Dronedarone HCl] was 0.34.
The result for `COc1cc2c(cc1OC)C(=O)C(CC1CCN(Cc3ccccc3)CC1)C2` (stereo not given) [Donepezil HCl] reads -0.02; that for `CN(C)CCN1C(=O)c2cccc3cc(N)cc(c23)C1=O` [Amonafide], -0.4; that for `Cc1cc(C)nc(NS(=O)(=O)c2ccc(N)cc2)n1` [Sulfamethazine], 0.4.
With `c1ccc(-c2ccc(C(c3ccccc3)n3ccnc3)cc2)cc1` (stereo not given) [Bifonazole], the “z-score of subpopulation abundance” value was -1.29.
The result for `COc1ccc2cc(CCC(C)=O)ccc2c1` [Nabumetone] reads -1.25.
The value for `NC(=O)c1ncn([C@@H]2O[C@H](CO)[C@@H](O)[C@H]2O)n1` [Ribavirin] was -0.43.
The value for `CN(C)CCc1c[nH]c2ccc(Cn3cncn3)cc12` [Rizatriptan Benzoate] was 0.9; that for `Cc1cccc(N(C)C(=S)Oc2ccc3ccccc3c2)c1` [Tolnaftate] was -0.24.
Take `CN1C2CCCC1CC(NC(=O)c1nn(C)c3ccccc13)C2` (stereo not given) [Granisetron HCl]: the “z-score of subpopulation abundance” value was determined as 0.65.
As for `COCCOC(=O)C1=C(C)NC(C)=C(C(=O)OC/C=C/c2ccccc2)C1c1cccc([N+](=O)[O-])c1` (stereo not given) [Cilnidipine], the “z-score of subpopulation abundance” value is 0.77.
Turning to `NC(=O)c1cn(Cc2c(F)cccc2F)nn1` [Rufinamide], the “z-score of subpopulation abundance” value worked out at 1.41.
Consider `C#C[C@]1(O)CC[C@H]2[C@@H]3CCc4cc(OC)ccc4[C@H]3CC[C@@]21C` [Mestranol], for which the “z-score of subpopulation abundance” value came to 0.33.
The value for `CN(C)CCc1c[nH]c2ccc(C[C@H]3COC(=O)N3)cc12` [Zolmitriptan] was 0.2.
The result for `O=C(Cn1cnnn1)N[C@@H]1C(=O)N2C(C(=O)O)=C(CSc3nncs3)CS[C@H]12` [Ceftezole] reads -0.41; that for `CC(C)(C)C(=O)C(Oc1ccc(Cl)cc1)n1ccnc1` (stereo not given) [Climbazole], -2.61; that for `C[C@]12CC[C@@H]3c4ccc(O)cc4CC[C@H]3[C@@H]1CC[C@@H]2O` [Estradiol], -0.14.
With `CCCCCc1ccc(C)cc1O` [Amylmetacresol], the “z-score of subpopulation abundance” value came out at 0.4.
The value for `CN1CCN(CCCN2c3ccccc3Sc3ccc(C(F)(F)F)cc32)CC1` [Trifluoperazine 2HCl] was -0.42; that for `CN[C@@H]1[C@H](O)[C@H](NC)[C@H]2O[C@@]3(O)C(=O)C[C@@H](C)O[C@H]3O[C@@H]2[C@H]1O` [Spectinomycin 2HCl] was -1.34; that for `COc1cc2c(cc1OC)[C@@H]1Cc3ccc(OC)c(OC)c3CN1CC2` [Rotundine] was -0.28.
The result for `CC(C)[N+](C)(CCOC(=O)C1c2ccccc2Oc2ccccc21)C(C)C` [Propantheline bromide] reads -0.57; that for `O=C(O)CCNC(=O)c1ccccc1` [Betamipron], -1.22.
The result for `CN[C@H]1CC[C@@H](c2ccc(Cl)c(Cl)c2)c2ccccc21` [Sertraline HCl] reads -0.29.
For `COc1ccnc(C[S+]([O-])c2nc3cc(OC(F)F)ccc3[nH]2)c1OC` (stereo not given) [Pantoprazole], the “z-score of subpopulation abundance” value came out at 0.22.
The value for `OCc1ccccc1O[C@@H]1O[C@H](CO)[C@@H](O)[C@H](O)[C@H]1O` [Salicin] was 0.38; that for `O=C(C1CCCCC1)N1CC(=O)N2CCc3ccccc3C2C1` (stereo not given) [Praziquantel] was 0.31; that for `CC(C(=O)O)c1ccc2c(c1)CC(=O)c1ccccc1S2` (stereo not given) [Zaltoprofen] was -0.47.
The result for `O=C(CCCN1CCC(O)(c2ccc(Cl)cc2)CC1)c1ccc(F)cc1` [Haloperidol] reads 0.68; that for `CCCCN(CCCC)CC(O)c1cc(Cl)cc2c1-c1ccc(Cl)cc1/C2=C/c1ccc(Cl)cc1` (stereo not given) [Lumefantrine], -0.76.
Consider `O=C(O)c1cn(-c2ccc(F)cc2)c2cc(N3CCNCC3)c(F)cc2c1=O` [Sarafloxacin HCl], for which the “z-score of subpopulation abundance” value was -0.74.
Regarding `CC/C(=C(\c1ccccc1)c1ccc(OCCN(C)C)cc1)c1ccccc1` [Tamoxifen], the “z-score of subpopulation abundance” value was determined as 0.96.
Regarding `CC1(C)S[C@@H]2[C@H](NC(=O)C(c3ccccc3)S(=O)(=O)O)C(=O)N2[C@H]1C(=O)O` (stereo not given in full) [Sulbenicillin Sodium], the “z-score of subpopulation abundance” value was -0.32.
`CCCN[C@H]1CCc2nc(N)sc2C1` [Pramipexole]: the “z-score of subpopulation abundance” value was -0.15.
The value for `C#CCN[C@@H]1CCc2ccccc21` [Rasagiline] was -0.1; that for `Nc1ccc(C(=O)O)c(O)c1` [4-Aminosalicylic acid] was 0.78.
